From PubChem BioAssay
USP1 inh – USP1/UAF1 (human) deubiquitinase inhibition; AID 743255; 0.23% of 390,000 active; recombinant USP1/UAF1, Ub-Rhodamine cleavage fluorescence; Potency, µM (titrated, usually from 57.1 µM), for the others: top-dose activity change, negative = inhibition, most hits filed as inhibitors; note: potency is the fitted concentration of half-maximal effect; % is set by controls: 0 for no effect and ±100 for the full control effect; nearly all actives have a fitted effect of over 60% in size
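In this screen, compounds sit with the deubiquitinase complex (1nM) for 15 min at room temperature before Ub-Rho is added at 150nM final. Fluorescence rise is then followed for 6 reads every 60 seconds.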
EPAC1 antagonist – EPAC1 (human) antagonism | O95398 | EPAC1 GEF assay, Rap1b-BODIPY-GDP exchange fluorescence | Potency, µM (top dose mostly 115 µM), inactives show at the highest dose activity change, negative = inhibition, usual class: inhibitors | 0.14% of 360,000 active | AID 720709;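 note: potency is the fitted concentration of half-maximal effect; plate controls were vehicle for no effect and positive control for full effect; nearly all actives have a fitted effect of over 50% in size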
EPAC1 ag – EPAC1 (human) agonism; O95398; 0.073% of 360,000 active; Potency, µM (highest dose often 154 µM), for the others: at the top dose activation, most hits filed as activators; EPAC1 agonist qHTS, biochemical assay; response scale: 100% = response to 6.5 mM cAMP; AID 720707; note: potency is the fitted concentration of half-maximal effect; nearly all actives have a fitted effect of over 60% in size
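EPAC1 100 nM, Rap1B–BODIPY-GDP 250 nM, unlabeled GDP 50 uM; compound titration; 5 min RT; kinetic read ex480/em540 at 5-min intervals ×30 min; data normalized to 6.5 mM cAMP agonist control.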
EPAC2 antag – antagonists of human EPAC2 | Q8WZA2 | Potency, µM (highest dose often 114 µM), for the others: at the highest dose activity, negative = inhibition, most hits filed as inhibitors | EPAC2 GEF exchange of Rap1B-BODIPY-GDP, fluorescence | 0.18% of 360,000 active; note: potency is the fitted concentration of half-maximal effect; % is set by controls: 0 for no effect and ±100 for the full control effect; nearly all actives have a fitted effect of over 45% in size
EPAC2 agonist – EPAC2 (human) agonism | 0.079% of 360,000 active | Potency, µM (top dose mostly 154 µM), inactives show at the highest dose activation, usual class: activators | EPAC2 activation, biochemical qHTS; response scale: 100% = 6.5 mM cAMP response | AID 720711 | Q8WZA2; note: potency is the fitted concentration of half-maximal effect; nearly all actives have a fitted effect of over 50% in size
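qHTS, titration series. 100 nM EPAC2 / 250 nM Rap1B-BODIPY-GDP / 50 uM GDP; RT; ex 480/em 540 nm, 5-min reads to 30 min. Norm. to 6.5 mM cAMP = activation.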
LDHA block – LDHA (human) enzyme inhibition | activity change, % (values are at about 110 or 230 µM) | purified LDHA, NADH/diaphorase-resazurin fluorescence; active compounds read low | 0.15% of 480,000 active; in the data active = activity change below about -30%; inconclusive = mostly about -25% to -30%;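 note: plate controls were DMSO wells for no effect and wells without enzyme for full effect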
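Resorufin fluorescence (ex540/em590), read at 0 and 20 min after diaphorase/resazurin addition, reports the NADH left after a 5 min room-temperature reaction of 2 nM human LDH5 with 0.06 mM NADH and 0.2 mM pyruvate.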
* hit, by the source's call; u = inconclusive; x = not tested or not shown. The list is not random: actives were taken first. Their share in the collection is about 0.56%. Unless noted, calls come from the whole dose curve; as a rule, active = well fitted curve in the direction sought with a large enough effect; inconclusive = small, poorly fitted or top-dose-only effect, or another doubt; inactive = no such curve, though single readings can be large; an effect the other way counts as inactive or inconclusive.

SMILES | USP1 inh | EPAC1 antagonist | EPAC1 ag | EPAC2 antag | EPAC2 agonist | LDHA block
CCc1ccc(CNc2ccc(O)cc2)cc1 | 28.2µM* | 8.91µM* | -0.2% | 14.7% | 8.8% | 21.8
COc1cc(/C=C2\C(=O)N(c3ccc(NC(C)=O)cc3)N=C2c2ccccc2)ccc1O | -10.8% | -11.8% | 10.5% | 19.3% | 12.3% | -3.7
Cc1ccc(-c2nn(-c3ccccc3)cc2C=C2SC(=S)N(CCS(=O)(=O)O)C2=O)cc1 | x | 7.94µM* | -12.0% | 44.7µM* | 1.2% | -1.9
COc1cc(/C=C2/NC(=O)NC2=O)ccc1OCc1ccc(C(=O)O)cc1 | x | x | x | x | x | 1.2
C=CCOc1ccc(C=NNc2ccc(S(=O)(=O)Nc3ccccc3C(=O)O)cc2[N+](=O)[O-])cc1OC | u | 50.1µM* | -6.2% | u | 0.9% | u
N#CC1=C(N)N2CCc3cc4c(cc3C2=CC12C(=O)Nc1cc3c(cc12)OCCO3)OCO4 (stereo unspecified) | x | x | x | x | x | 13.1
COc1ccc(C(=O)Nc2ccccc2-c2nnn(CC(N)=O)n2)cc1 | -15.6% | 89.1µM* | -9.5% | -3.6% | -3.3% | -2.6
O=C(CN1C(=O)NC(c2ccccc2)(c2ccccc2)C1=O)NC1CCCCC1 | -17.3% | 0.0% | -2.5% | 3.2% | 6.2% | -1.0
CCOC(=O)Nc1cc2c(c(N)n1)N=C(c1ccccc1)CN2 | u | 89.1µM* | 10.2% | 11.6% | 1.7% | -0.9
N#Cc1nc(/C=C/c2ccc(F)cc2)oc1NCCCN1CCOCC1 | x | x | x | x | x | -7.2
COCCn1c(-c2ccc(Br)cc2)csc1=Nc1cccnc1 | -21.4% | -1.0% | 10.2% | 44.7µM* | -3.5% | -4.9
Cc1cccc(Cl)c1OCCCn1ccnc1 | -9.2% | 3.8% | -17.2% | 5.1% | -3.1% | -36.6*
CSC1=NSC2=NC(=O)/C(=C/c3coc4ccc(O)cc4c3=O)C(=N)N12 | 22.4µM* | 164.7% | 79.4µM* | 419.3% | 100µM* | 6.0
CN(CC(=O)Nc1ccccc1C(F)(F)F)C(=O)c1cc(-c2cccs2)nn1-c1ccccc1 | -28.1% | -8.6% | 112µM* | -2.3% | 2.5% | -8.5
CCOc1ccc(N=C2SCCCN2C(=O)c2c(CC)noc2C)cc1 | -17.2% | 5.5% | 3.5% | 0.4% | 6.2% | 0.1
CC(C)N(C(=O)Nc1ccc2nsnc2c1)C(C)C | 6.31µM* | u | 17.0% | u | u | 11.0
Cc1c2ccccc2nc2c(F)c(NCCO)c(F)c(F)c12 | u | 28.2µM* | 7.5% | -4.2% | -6.4% | 16.8
O=C(C[n+]1c2ccccc2cc2ccccc21)c1ccc(F)cc1 | x | x | x | x | x | -44.9*
COc1cccc(NC(=O)N(C)C[C@@H]2Oc3cc(Br)ccc3S(=O)(=O)N([C@@H](C)CO)C[C@H]2C)c1 | -12.6% | 9.2% | 8.8% | -4.1% | 10.9% | -1.3
O=S1(=O)N=C(Oc2ccc3ccccc3c2)c2ccccc21 | x | x | x | x | x | 4.5
CCCOc1cc(N(CC)CC)ccc1/C=C(/C#N)c1nc2ccc(C)cc2[nH]1 | 66.1% | 8.5% | u | 11.9% | 9.9% | 3.3
O/C(=C\c1ccc2ccccc2n1)c1ccc(O)cc1O | 28.2µM* | 5.7% | 2.1% | 51.5% | 9.9% | -6.7
CCOc1cc(/C=C(/C#N)c2ccc(OC)c(OC)c2)cc(Br)c1OCCOc1ccc(C)cc1 | x | x | x | x | x | 5.5
Cc1noc(C)c1CSCC(=O)Nc1ccc(S(=O)(=O)C(F)F)cc1 | -16.8% | -12.7% | 4.7% | 0.2% | 2.7% | -1.0
COc1cccc(OCCOc2ccc(/C=C3\C(=N)N4N=C(S(C)(=O)=O)SC4=NC3=O)cc2OC)c1 | -21.1% | 70.8µM* | 0.6% | -3.0% | 4.2% | -1.9
SMILES | USP1 inh | EPAC1 antagonist | EPAC1 ag | EPAC2 antag | EPAC2 agonist | LDHA block
COC1OC(c2ccccc2)=C(c2cnc(N)nc2)c2ccc(F)cc21 (stereo unspecified) | x | -4.6% | 5.1% | 39.8µM* | 9.9% | -9.9
CCN(CC)CCCNc1ccc2ncn3c4ccc(O)cc4c(=O)c1c23 | 28.2µM* | 9.2% | 20.9% | 59.7% | -12.9% | 28.5
CCc1cccc(C)c1NC(=O)CCc1c[nH]c2ccccc12 | x | x | x | x | x | -1.6
CSC1=NSC2=NC(=O)/C(=C\c3cccs3)C(=N)N12 | -8.0% | 4.0% | -1.8% | -3.7% | -4.2% | -8.5
COc1ccc(NC(=O)c2csc3c2CCCC3)cc1 | -12.3% | 9.3% | -1.3% | 5.5% | 7.4% | 0.9
CCN1/C(=C/C(C)=O)Sc2ccc(OC)cc21 | -13.7% | 9.8% | 2.3% | -0.6% | 2.5% | -0.1
CCc1noc(C)c1C(=O)N1CCCSC1=Nc1ccccc1Cl | -10.0% | -12.8% | 5.3% | 50.1µM* | 15.9% | -2.0
CC(C)NC(=O)/C(C#N)=C\c1ccc(N(C)C)o1 | u | -0.1% | -2.5% | -5.1% | 1.5% | 8.2
O=C(OCC#CCSc1nnc(-c2cccc3ccccc23)o1)c1cccc(F)c1 | x | x | x | x | x | -3.4
CCOc1ccccc1NC(=O)C(NCCN(C)C)c1ccccc1 (stereo unspecified) | -23.0% | 6.8% | 1.9% | 0.8% | 12.2% | -41.1*
O=C(O)c1cc(Cl)ccc1-c1ccc(/C=C/c2cc(C(F)(F)F)[nH]c(=O)n2)o1 | 28.2µM* | 472.7% | 89.1µM* | 272.9% | 100µM* | -1.2
O=S(=O)(O)c1cc(O)ccc1O | -28.1% | 3.1% | -31.5% | -7.0% | -2.9% | 4.4
COc1ccc(S(=O)(=O)N=Nc2c(O)[nH]c3ccccc23)cc1 | -22.3% | 2.2% | -11.7% | 5.9% | -1.4% | -4.3
CC(C)[Si](C#CCN1CCCCC1)(C#CCN1CCCCC1)c1ccccc1 | x | x | x | x | x | -0.7
CCOC(=O)c1c(-c2ccccc2)csc1NC(=O)/C(C#N)=C\c1ccc(O)c(OC)c1 | 15.8µM* | -11.4% | -4.3% | u | -4.6% | -0.4
O=C(O)c1cccc2cc(-c3ccccc3)oc(=O)c12 | -23.8% | 13.6% | 5.8% | 1.0% | 6.5% | -0.8
COCOCCn1cc(CN2CCS(=O)(=O)N(Cc3ccc(-c4ccc(OC)cc4)cc3)C(C)C2=O)nn1 (stereo unspecified) | 1.3% | -10.3% | 3.4% | 0.1% | 19.0% | -7.0
O=C1Nc2ccccc2C1=Nc1cccc([N+](=O)[O-])c1 | -12.5% | -5.1% | -1.2% | 7.5% | 1.3% | -7.0
CC1=CC2=NC(=O)/C(=C\c3cc(C)n(-c4cccc(Cl)c4)c3C)C(=N)N2O1 | -1.8% | -29.5% | 7.8% | -1.2% | 12.2% | -4.6
O=C(NCCc1ccccn1)C1CC=CCC1 (stereo unspecified) | x | x | x | x | x | 8.5
CNc1c(NC(=O)c2cc(Br)ccc2OC)c(=O)oc2ccccc12 | x | x | x | x | x | 10.2
